# According to the antibiotic and cytotoxicity screens of Wong et al. (2023):
# Among all 39,000 compounds or so, about 3,300 (8.5%) were called active. Shown is part of a subset that was picked to be rich in actives.
# System: HepG2
# Test: cytotoxicity call (relative viability < 0.9)
# Settings: 10 µM
row,Compound,cytotoxicity call
1,C[C@H]1CCCCO[C@@H](CN(C)Cc2ccncc2)[C@@H](C)CN([C@@H](C)CO)C(=O)c2cc(NC(=O)Nc3ccc(C(F)(F)F)cc3)ccc2O1,inactive
2,O=C(C[C@@H]1CC[C@H]2[C@@H](COC[C@@H](O)CN2C(=O)Nc2ccc3c(c2)OCO3)O1)N1CCN(c2ccccc2)CC1,inactive
3,COc1ccc(-c2cc(=O)c3c(OC)c(OC)c(OC)cc3o2)cc1OC,inactive
4,CC(C)(C)C(=O)C[C@@H](Nc1ccccc1)c1ccc(Cl)cc1,inactive
5,CN1C(=O)c2cc(NC(=O)Cc3cccs3)ccc2OC[C@@H]2O[C@@H](CC(=O)NCCCN3CCOCC3)CC[C@H]21,inactive
6,C[C@@H]1CN([C@H](C)CO)C(=O)Cc2cc(NC(=O)CCCCCC(=O)Nc3ccccc3N)ccc2O[C@@H]1CN(C)Cc1ccc(Cl)c(Cl)c1,active
7,COCC#Cc1ccc2c(c1)O[C@@H](CN(C)S(=O)(=O)c1ccc(F)cc1)[C@H](C)CN([C@@H](C)CO)S2(=O)=O,inactive
8,C[C@@H]1CN([C@H](C)CO)C(=O)c2cc(NS(=O)(=O)c3ccc(Cl)cc3)ccc2O[C@@H]1CN(C)C(=O)Nc1ccc(C(F)(F)F)cc1,active
9,C[C@@H]1CCCCO[C@H](CN(C)CC2CC2)[C@@H](C)CN([C@H](C)CO)C(=O)c2cc(NC(=O)Nc3ccc(F)cc3)ccc2O1,inactive
10,C[C@@H]1CN([C@H](C)CO)C(=O)Cc2cc(NC(=O)Nc3cccc4ccccc34)ccc2O[C@@H]1CN(C)Cc1ccc(-c2ccccc2)cc1,inactive
11,O=C1O[C@@H](c2ccccc2)[C@@H](c2ccccc2)N2[C@@H](c3ccccc3OCCO)[C@]3(C(=O)Nc4ccc(C#CC5=CCCCC5)cc43)[C@@H](C(=O)O)[C@H]12,inactive
12,C[C@H](CO)N1C[C@H](C)[C@H](CN(C)Cc2ccc(Cl)c(Cl)c2)Oc2c(NC(=O)Nc3ccccc3)cccc2C1=O,inactive
13,CNCc1nc(C)no1,inactive
14,CCCN(C)C[C@H]1Oc2cc(C#Cc3ccccc3OC)ccc2S(=O)(=O)N([C@@H](C)CO)C[C@H]1C,inactive
15,C[C@@H]1CN([C@H](C)CO)C(=O)c2cccc(NS(=O)(=O)c3cn(C)cn3)c2O[C@@H]1CN(C)S(=O)(=O)c1ccc(F)cc1,inactive
16,O=C(C[C@H]1C[C@H]2c3cc(NC(=O)Cc4ccncc4)ccc3O[C@H]2[C@@H](CO)O1)NCc1cc(F)ccc1F,inactive
17,C[C@H]1CCCCO[C@@H](CN(C)S(=O)(=O)c2ccc(Cl)cc2)[C@@H](C)CN([C@@H](C)CO)C(=O)c2cc(NC(=O)NC3CCCCC3)ccc2O1,active
18,C[C@@H]1CN([C@@H](C)CO)C(=O)c2cc(NS(=O)(=O)c3ccc(F)cc3)ccc2O[C@H]1CN(C)Cc1ccc(Cl)c(Cl)c1,inactive
19,CN(C)CCN1CCNCC1,inactive
20,Cc1ccc(N2C(=O)C(=O)NC2=S)cc1,inactive
21,C[C@@H]1CN([C@H](C)CO)C(=O)c2cc(NC(=O)Nc3ccc(C(F)(F)F)cc3)ccc2O[C@@H](C)CCCCO[C@H]1CN(C)C(=O)Nc1ccc(F)cc1,active
22,Cc1noc(C)c1S(=O)(=O)N(C)C[C@@H]1OCCCC[C@@H](C)Oc2ccc(NC(=O)Nc3cccc4ccccc34)cc2C(=O)N([C@@H](C)CO)C[C@H]1C,inactive
23,C[C@H](CO)N1C[C@H](C)[C@H](CN(C)C(=O)Nc2ccccc2)OCCCC[C@H](C)Oc2ccc(NC(=O)CCC(F)(F)F)cc2C1=O,inactive

row,Compound,cytotoxicity call
1,C[C@H](CO)N1C[C@H](C)[C@H](CN(C)Cc2ccc(Cl)c(Cl)c2)Oc2ccc(NC(=O)Nc3ccccc3)cc2C1=O,inactive
2,C[C@@H]1CN([C@@H](C)CO)S(=O)(=O)c2ccc(Br)cc2O[C@H]1CN(C)Cc1ccc(-c2ccccc2)cc1,inactive
3,COc1ccc(CCN(C)CCCOc2ccc(S(=O)(=O)c3[nH]c4ccccc4c3C(C)C)cc2)cc1OC,active
4,CC(=O)c1ccc(F)c(Cl)c1,inactive
5,C[C@@H]1CN([C@H](C)CO)C(=O)c2cc(NS(=O)(=O)c3cn(C)cn3)ccc2O[C@@H](C)CCCCO[C@@H]1CN(C)S(=O)(=O)c1cccs1,inactive
6,C[C@@H]1CN([C@H](C)CO)S(=O)(=O)c2ccc(C#Cc3ccncc3)cc2O[C@H]1CN(C)C(=O)C1CCOCC1,active
7,C[C@@H]1CN([C@H](C)CO)C(=O)Cc2cc(NC(=O)Cc3ccccc3)ccc2O[C@@H]1CN(C)Cc1ccc(Cl)c(Cl)c1,active
8,C[C@H]1CN([C@@H](C)CO)C(=O)Cc2cc(NC(=O)Cn3cnnn3)ccc2O[C@H]1CN(C)Cc1ccc(Oc2ccccc2)cc1,inactive
9,OC(c1ccc(-c2ccc(CN3CCN(Cc4ccncc4)CC3)cc2)c(F)c1)(C(F)(F)F)C(F)(F)F,inactive
10,Cc1noc(C)c1NC(=O)Nc1ccc2c(c1)C(=O)N([C@@H](C)CO)C[C@H](C)[C@@H](CN(C)Cc1ccccc1)OCCCC[C@@H](C)O2,inactive
11,COc1ccccc1S(=O)(=O)N(C)C[C@H]1Oc2cc(C#CCC(C)C)ccc2S(=O)(=O)N([C@@H](C)CO)C[C@@H]1C,inactive
12,C=CCC[C@@H](Cc1ccc(F)cc1)C(=O)OC[C@@H](Cc1ccccc1)NC(=O)[C@H](CC=C)CC(=O)N(CCO)Cc1ccccc1,inactive
13,Cc1ccc(C(=O)N(CCCN)[C@@H](c2nc3cc(Cl)ccc3c(=O)n2Cc2ccccc2)C(C)C)cc1,active
14,COCC(=O)Nc1ccccc1C(=O)O,inactive
15,COc1ccc(S(=O)(=O)Nc2ccc3c(c2)C(=O)N([C@H](C)CO)C[C@H](C)[C@H](CN(C)C(=O)Nc2ccc(C(F)(F)F)cc2)OCCCC[C@@H](C)O3)cc1,inactive
16,O=c1cc[nH]c(=S)[nH]1,inactive
17,C[C@@H]1CN([C@@H](C)CO)C(=O)c2cc(NC(=O)CCC(F)(F)F)ccc2O[C@@H](C)CCCCO[C@H]1CN(C)C(=O)Nc1cccc2ccccc12,inactive
18,C[C@@H]1CN([C@H](C)CO)S(=O)(=O)c2ccc(C#Cc3ccncc3)cc2O[C@H]1CN(C)C(=O)C1CCC1,active
19,COc1ccc(CN(C)C[C@H]2Oc3ccc(NC(=O)CCCN(C)C)cc3C(=O)N([C@H](C)CO)C[C@H]2C)cc1,inactive
20,NCCN1CCO[C@@H](CC(=O)Nc2cc(Cl)cc(Cl)c2)C1=O,inactive
21,C[C@H](CO)N1C[C@H](C)[C@H](CN(C)C(=O)Nc2ccc3c(c2)OCO3)Oc2ccc(NS(=O)(=O)c3cn(C)cn3)cc2CC1=O,inactive
22,C[C@H](CO)N1C[C@H](C)[C@@H](CN(C)S(=O)(=O)c2ccc(Cl)cc2)OCCCC[C@H](C)Oc2ccc(NS(=O)(=O)c3ccc(Cl)cc3)cc2C1=O,inactive
23,CCOC(=O)c1ccc(N2NC(=O)/C(=C/c3ccc([N+](=O)[O-])o3)C2=O)cc1,inactive

row,Compound,cytotoxicity call
1,Cc1noc(C)c1S(=O)(=O)Nc1ccc2c(c1)C(=O)N([C@@H](C)CO)C[C@H](C)[C@H](CN(C)S(=O)(=O)c1ccccc1)O2,inactive
2,C[C@@H]1CCCCO[C@H](CN(C)Cc2ccc(Cl)c(Cl)c2)[C@@H](C)CN([C@H](C)CO)C(=O)c2cc(NS(=O)(=O)c3cccs3)ccc2O1,active
3,CCCNC(=O)N1C[C@]2(CCN(CC2)S(=O)(=O)c2ccc(cc2)OC)c2c(n(c3cc(ccc23)OC)C)[C@H]1CO,inactive
4,COc1ccc(S(=O)(=O)Nc2ccc3c(c2)C(=O)N([C@H](C)CO)C[C@@H](C)[C@H](CN(C)C(=O)Nc2ccc(C(F)(F)F)cc2)OCCCC[C@@H](C)O3)cc1,inactive
5,C[C@@H]1CN([C@@H](C)CO)C(=O)Cc2cc(NC(=O)Nc3ccc(C(F)(F)F)cc3)ccc2O[C@@H]1CN(C)C(=O)Nc1ccc(C(F)(F)F)cc1,active
6,C[C@@H]1CCCCO[C@H](CN(C)C(=O)NC2CCCCC2)[C@@H](C)CN([C@H](C)CO)C(=O)c2cc(NC(=O)CCCCCC(=O)Nc3ccccc3N)ccc2O1,inactive
7,C[C@@H]1CN([C@@H](C)CO)C(=O)c2cc(NS(=O)(=O)c3cn(C)cn3)ccc2O[C@@H](C)CCCCO[C@H]1CN(C)C,inactive
8,COc1ccc(CN(C)C[C@@H]2Oc3c(NC(=O)CCCCCC(=O)Nc4ccccc4N)cccc3C(=O)N([C@@H](C)CO)C[C@H]2C)cc1,inactive
9,C[C@@H]1CN([C@@H](C)CO)C(=O)c2cc(C#Cc3cccnc3)cnc2O[C@@H]1CN(C)Cc1ccc(F)cc1,inactive
10,C[C@@H]1CN([C@H](C)CO)C(=O)c2cccc(NC(=O)CCCCCC(=O)Nc3ccccc3N)c2O[C@H]1CN(C)Cc1ccccc1,inactive
11,CCN(CC)CCOC(=O)C(c1ccccc1)C1CCCCC1.Cl (stereo not drawn),active
12,C[C@H]1CN([C@@H](C)CO)C(=O)c2cc(NC(=O)Nc3ccccc3)ccc2O[C@H]1CN(C)Cc1ccc(Oc2ccccc2)cc1,inactive
13,CC(C)=CCC/C(C)=C/CC1=C(C)C(=O)c2ccccc2C1=O,inactive
14,C[C@H](CO)N1C[C@H](C)[C@H](CN(C)S(C)(=O)=O)Oc2c(NC(=O)Nc3ccccc3)cccc2C1=O,inactive
15,Cc1noc(C)c1NC(=O)N(C)C[C@@H]1Oc2ncc(C#CCN(C)C)cc2C(=O)N([C@H](C)CO)C[C@H]1C,inactive
16,Cn1c(C(=O)N2CCCO[C@@H](Cn3cccn3)C2)cc(=O)n(C)c1=O,inactive
17,c1ccc2cc3nc4c(ccc5ccccc54)nc3cc2c1,inactive
18,CCS(=O)(=O)N1CCc2ccc(N)cc2C1,inactive
19,C[C@@H]1CCCCO[C@@H](CN(C)Cc2ccc3c(c2)OCO3)[C@H](C)CN([C@H](C)CO)C(=O)c2cc(NC(=O)Nc3cccc4ccccc34)ccc2O1,active
20,CCCC#Cc1cnc2c(c1)C(=O)N([C@@H](C)CO)C[C@H](C)[C@H](CN(C)S(=O)(=O)c1cccc(OC)c1)O2,inactive
21,C(=N\c1nc2ccccc2[nH]1)/N(c1ccccc1)c1ccccc1,active
22,NC(=O)NC(=O)C[C@H]1Nc2ccccc2NC1=O,inactive
